# Test results reported in ChEMBL document CHEMBL3988442, “University of Dundee, Small-Polar-MMV Screening Library” (2021).
# Molecular target: T1, Arginase-2, mitochondrial (Homo sapiens) (UniProt P78540)
# T1 sequence (whole entry): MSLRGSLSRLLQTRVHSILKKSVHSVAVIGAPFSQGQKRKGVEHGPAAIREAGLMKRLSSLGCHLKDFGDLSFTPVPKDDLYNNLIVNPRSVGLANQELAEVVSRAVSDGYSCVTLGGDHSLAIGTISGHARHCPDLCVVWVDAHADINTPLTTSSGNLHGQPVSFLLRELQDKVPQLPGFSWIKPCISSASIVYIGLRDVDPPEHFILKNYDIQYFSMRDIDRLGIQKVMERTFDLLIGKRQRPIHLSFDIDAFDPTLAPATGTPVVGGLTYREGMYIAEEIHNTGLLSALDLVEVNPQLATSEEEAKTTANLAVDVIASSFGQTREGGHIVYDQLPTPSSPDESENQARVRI
# Assay: in vitro enzyme assay to detect the production of urea directly proportional to the activity of Arginase II
# Type: functional
# Parameters: scale not given: in the data most compounds retested in dose-response had high values
# Details: 30 µM
row,Compound,Percent Effect [%]
1,OC(COc1ccccc1)CN1CCN(c2nccs2)CC1 (stereo not given),4.87
2,CC(C)CNC(=O)c1cc(Br)c2c(c1)OCCO2,3.78
3,Cc1nc(NCC2CC2)nc2c1COCC21CCN(C(=O)NC(C)C)C1 (stereo not given),7.03
4,Cc1cccc(NC2CCc3c2[nH]c(=O)n(C2CCCCC2)c3=O)c1C (stereo not given),-0.54
5,CCC(C(=O)NCc1cccnc1)N(c1cccc(C)c1)S(C)(=O)=O (stereo not given),-0.54
6,Cc1noc(CNC(=O)N2CCN(c3nc(C)c(C)s3)CC2)n1,5.95
7,CN(C)C(=O)CN1CCC(c2cncc(-c3cccc(Cl)c3)n2)CC1,-0.54
8,Cc1noc(C)c1C(=O)N1CCCC(c2nccn2Cc2cscn2)C1 (stereo not given),5.95
9,O=C(NCc1ccccn1)[C@]12COC[C@H]1CN(Cc1ccccc1F)C2,4.87
10,CCCc1n[nH]cc1C(=O)NCC1COc2cc(OC)ccc2C1 (stereo not given),8.11
11,O=C(NC1CC1)[C@@H]1CCO[C@@H]2CCN(CCc3ccccc3)C[C@@H]21,10.3
12,CNC(=O)[C@H]1C[C@@H]2CN(C(=O)c3ccc(C)o3)C[C@@H]2N1S(C)(=O)=O,1.62
13,CN(Cc1ccco1)[C@@H]1CN(Cc2nccn2C)[C@@H]2CCCO[C@H]12,11.3
14,COc1ccc(C(=O)N2C[C@@H](C(=O)O)[C@H](c3cccc(F)c3)C2)c(O)c1,7.03
15,Cn1cc(CC2CCN(C(=O)NCCCc3ccc(O)cc3)C2)cn1 (stereo not given),7.03
16,CNC(=O)[C@H]1C[C@@H]2CN(C(=O)c3occc3C)C[C@@H]2N1S(C)(=O)=O,2.7
17,CNC(=O)[C@H]1C[C@@H]2CN(C(=O)c3ccncc3)C[C@@H]2N1S(C)(=O)=O,4.87
18,Cc1cc(C)cc(OCC(O)CN2CCN(c3nccs3)CC2)c1 (stereo not given),4.87
19,O=C(O)C1CCN(C(=O)Cn2ccc3c(Cl)cccc32)CC1,10.3
20,COc1ccc(C2SC(C)=Nc3c2c(=O)[nH]n3C2CCCC2)cc1O (stereo not given),2.7

row,Compound,Percent Effect [%]
1,O=c1[nH]c2c(c(=O)n1C1CCCCC1)CCC2Nc1ccc(Cl)cc1 (stereo not given),-2.7
2,Nc1ccc(C(=O)N2CCCC(c3nccn3Cc3cscn3)C2)cn1 (stereo not given),5.95
3,Cc1cccc(C(=O)N2CCCC(c3nccn3Cc3cscn3)C2)n1 (stereo not given),9.19
4,O=c1[nH]c2c(c(=O)n1C1CCCCC1)CCC2Nc1ccccn1 (stereo not given),5.95
5,CCn1c(NCc2ccc(OC)cc2)nc2c(C)nn(C)c2c1=O,-4.87
6,CCC(C(=O)NCc1ccncc1)N(c1cccc(Cl)c1)S(C)(=O)=O (stereo not given),-13.5
7,CN(C)c1ncccc1NC(=O)C1CN(Cc2ccccc2)CCO1 (stereo not given),-8.11
8,CN(Cc1ccccn1)C1CC2(CCN(Cc3ccccn3)CC2)C1,-16.8
9,COc1ccccc1Oc1ncccc1CNC(=O)[C@H](N)CC(C)(C)C,10.3
10,CC(C)CS(=O)(=O)CC(=O)N1CCCC1c1noc(C2CC2)n1 (stereo not given),5.95
11,Cc1cccc(-c2nc(CN3CC(n4nc(C)cc4C)C3)no2)c1,5.95
12,CC(=O)N[C@@H](C)C(=O)NCc1cccnc1Oc1ccccc1F,2.7
13,CN(Cc1ccco1)[C@@H]1CN(CC2CCOCC2)C[C@@H]2CCCO[C@@H]21,7.03
14,COc1cccc(C(=O)N2C[C@@H](C(=O)O)[C@H](c3ccccc3C)C2)c1,5.95
15,NC(=O)CCCNC(=O)c1cc(Br)c2c(c1)OCCO2,3.78
16,CS(=O)(=O)NCCC(=O)N1CCCC1c1noc(C2CC2)n1 (stereo not given),11.3
17,Fc1ccc(CNCc2nnc3n2CC(C(F)(F)F)CC3)c(F)c1 (stereo not given),8.11
18,CCn1c(NCc2ccccc2)nc2c(C)nn(C)c2c1=O,8.11
19,COCC(=O)N1CCC(c2cncc(-c3cccc(F)c3)n2)CC1,-5.95
20,O=c1[nH]c2c(c(=O)n1C1CCCCC1)CCC2NCc1ccccc1 (stereo not given),9.19
